Source: PubChem BioAssay (EPA / NIEHS)
Activity calls are given as the source filed them. How the source made its calls: active means hit-call score of the fitted dose curve at least 0.9, where 1 is the maximum; inactive means score below 0.9.

Legend:
[1] = ATG_CRE_CIS: Attagene CIS-FACTORIAL HepG2 Assay for human cAMP Responsive Element (CRE) binding protein 3 (AID 2282926); settings: HepG2 CRE cis-reporter, Attagene multiplexed mRNA; actives raise or lower the signal
Method in brief: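 Human liver HepG2, transient MRTU transfection, 24 h compound exposure. Total RNA → oligo(dT) RT → PCR → 6-FAM primer extension → HpaI cut → CE. Activity called both directions vs DMSO.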

[2] = target: CCAAT/enhancer-binding protein beta (Homo sapiens) (UniProt P17676); test: ATG_C_EBP_CIS: Attagene CIS-FACTORIAL HepG2 Assay for human CCAAT/Enhancer Binding Protein (C/EBP) beta (AID 2282927); settings: HepG2 Attagene cis-factorial transcription factor reporter; actives raise or lower the signal
Method in brief: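 Endogenous transcription factor activity in human liver HepG2 cells is inferred from induction of a CEBPB-linked reporter mRNA. Exposure lasts 24 h; activity is fitted in both directions relative to DMSO.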

[3] = ATG_CMV_CIS: Attagene CIS-FACTORIAL HepG2 Assay for human CMV (Internal Marker) (AID 2282928); settings: HepG2 CMV promoter reporter, transcription factor profiling; actives raise or lower the signal;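 further: endpoint acts as a background internal control marker rather than a target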
Method in brief: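 HepG2 cells transiently transfected with multiple cis-regulated reporter units; 24 h compound exposure. Reporter mRNA quantified by RT-PCR, 6-FAM primer-extension labeling, HpaI digestion and capillary electrophoresis; bidirectional fitting against DMSO baseline.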

[4] = ATG_DR4_LXR_CIS: Attagene CIS-FACTORIAL HepG2 Assay for human Liver X Receptor (LXR), DR4 submotif (AID 2282929); settings: HepG2 Attagene DR4 cis-reporter, mRNA transcription; actives raise or lower the signal
Method in brief: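 Endogenous factor activity at a DR4 cis-element is read as reporter mRNA in transiently transfected HepG2 cells. Exposure lasts 24 h; transcripts are amplified, fluorescently labelled and sized by capillary electrophoresis, with DMSO as baseline.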

[5] = target: Aryl hydrocarbon receptor (Homo sapiens) (UniProt P35869); test: ATG_Ahr_CIS: Attagene CIS-FACTORIAL HepG2 Assay for human Aryl Hydrocarbon Receptor (Ahr) (AID 2282930); settings: HepG2 AhR cis-factorial reporter transcription; actives raise or lower the signal
Method in brief: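 Transient MRTU transfection of HepG2 → 24 h compound exposure → total RNA, oligo(dT) RT → PCR, 6-FAM extension, HpaI cut → CE fluorescence. DMSO = baseline; bidirectional curve fit.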

[6] = ATG_AP_1_CIS: Attagene CIS-FACTORIAL HepG2 Assay for human Activator Protein 1 (AP-1) (AID 2282931); settings: HepG2 Attagene cis-factorial AP-1 reporter mRNA; actives raise or lower the signal
Method in brief: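 Fluorescence of labelled PCR fragments separated by capillary electrophoresis gives reporter mRNA levels. HepG2 with transfected cis-regulated reporter units, 24 h exposure; DMSO serves as baseline for bidirectional curve fits.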

[7] = ATG_AP_2_CIS: Attagene CIS-FACTORIAL HepG2 Assay for human Activator Protein 2 (AP-2) (AID 2282932); settings: HepG2 AP-2 cis-reporter, Attagene transcription factor profiling; actives raise or lower the signal
Method in brief: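 HepG2, transient MRTU transfection, cis-regulated reporters; 24 h compound exposure; RNA isolated, RT-PCR, 6-FAM labelling, HpaI digest, CE fluorescence. DMSO = negative control/baseline, bidirectional fit.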

[8] = ATG_BRE_CIS: Attagene CIS-FACTORIAL HepG2 Assay for human Bone Morphogenetic Protein (BMP) Response Element (BRE) (AID 2282933); settings: HepG2 BMP response element reporter, Attagene transcription factor profiling; actives raise or lower the signal
Method in brief: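 After a 24 h chemical treatment, transiently transfected HepG2 cells were lysed for RNA; reporter transcripts were quantified by fluorescent RT-PCR and capillary electrophoresis, normalised to DMSO.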

[9] = target: Transcription factor E2F1 (Homo sapiens) (UniProt Q01094); test: ATG_E2F_CIS: Attagene CIS-FACTORIAL HepG2 Assay for human E2F Transcription Factor 1 (AID 2282935); settings: HepG2 Attagene cis-reporter, E2F reporter RNA transcripts; actives raise or lower the signal
Method in brief: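 Cis-element reporter mRNA induction in transiently transfected HepG2, 24 h exposure. Activity fitted in both directions relative to DMSO negative control.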

[10] = ATG_E_Box_CIS: Attagene CIS-FACTORIAL HepG2 Assay for human Enhancer Box (E-box) (AID 2282936); settings: HepG2 E-box cis-reporter transcription, actives raise or lower the signal
Method in brief: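 Cells: HepG2 (human liver), transient MRTU transfection. Exposure 24 h. RNA → oligo(dT) RT → PCR → 6-FAM label → HpaI → CE. Activity fitted both directions relative to DMSO.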

[11] = ATG_M_61_CIS: Attagene CIS-FACTORIAL HepG2 Assay for M61 Transcription Factor (Internal Marker) (AID 2282937); settings: HepG2 Attagene CIS-FACTORIAL M61 internal marker reporter; actives raise or lower the signal
Method in brief: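 This endpoint serves as an internal background control within a multiplexed HepG2 cis-reporter panel. Cells are exposed for 24 h; reporter mRNA is amplified, fluorescently labelled and sized by capillary electrophoresis, with DMSO as negative control.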

[12] = ATG_EGR_CIS: Attagene CIS-FACTORIAL HepG2 Assay for human Early Growth Response 1 (EGR1) (AID 2282938); settings: HepG2 Attagene CIS-FACTORIAL EGR reporter mRNA; actives raise or lower the signal
Method in brief: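 HepG2, transient MRTU transfection (cis promoters), 24 h compound. RNA → RT (oligo-dT) → PCR → 6-FAM labelling → HpaI cut → CE fluorescence. Bidirectional fit, DMSO baseline.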

[13] = ATG_Ets_CIS: Attagene CIS-FACTORIAL HepG2 Assay for human Erythroblast Transformation Specific (ETS) (AID 2282941); settings: HepG2 ETS cis-reporter transcription, actives raise or lower the signal
Method in brief: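 HepG2 cells transiently transfected with cis-promoter reporter transcription units were dosed for 24 h; reporter mRNA was measured by RT-PCR, 6-FAM primer extension, HpaI digestion and capillary electrophoresis, with bidirectional fitting against DMSO baseline.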

[14] = target: Hepatocyte nuclear factor 3-beta (Homo sapiens) (UniProt Q9Y261); test: ATG_FoxA2_CIS: Attagene CIS-FACTORIAL HepG2 Assay for human Forkhead box A2 (FOXA2) (AID 2282942); settings: HepG2 cis-reporter transcription factor activity, 24 h; actives raise or lower the signal
Method in brief: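 Cells: HepG2, transient multiplex reporter transfection. Exposure 24 h. Detection: reporter-specific RT-PCR, fluorescent labelling, restriction digest, capillary electrophoresis. Analysis: bidirectional curve fit, DMSO as negative control.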

[15] = ATG_FoxO_CIS: Attagene CIS-FACTORIAL HepG2 Assay for human Forkhead box O (FoxO) (AID 2282943); settings: HepG2 Attagene cis-reporter, FoxO element, mRNA; actives raise or lower the signal
Method in brief: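 HepG2, transient MRTU transfection (cis element, endogenous TFs). Dose 24 h. TriZol RNA → oligo(dT) RT → PCR → 6-FAM primer extension → HpaI cut → CE. Gain/loss vs DMSO.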

[16] = ATG_GATA_CIS: Attagene CIS-FACTORIAL HepG2 Assay for human GATA Binding Protein (AID 2282944); settings: HepG2 GATA cis-element reporter, Attagene multiplex mRNA; actives raise or lower the signal
Method in brief: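 Measures endogenous transcription factor-driven reporter mRNA in HepG2 cells transiently carrying cis-regulated constructs. 24 h dosing; RNA via oligo(dT) reverse transcription, PCR, HpaI digestion, capillary electrophoresis; fitted relative to DMSO.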

[17] = ATG_GLI_CIS: Attagene CIS-FACTORIAL HepG2 Assay for human Zinc Finger Protein GLI1 (AID 2282945); settings: HepG2, Attagene cis-factorial reporter mRNA, GLI element; actives raise or lower the signal
Method in brief: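 Bidirectional curve fits relative to DMSO, using reporter mRNA levels from RT-PCR plus capillary electrophoresis. Cells were HepG2 transiently carrying cis-regulated reporter constructs, harvested 24 h after dosing.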

[18] = ATG_M_19_CIS: Attagene CIS-FACTORIAL HepG2 Assay for M19 Transcription Factor (Internal Marker) (AID 2282939); settings: HepG2 Attagene CIS-FACTORIAL M19 internal marker reporter; actives raise or lower the signal
Method in brief: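 In this multiplexed cell assay, transiently transfected HepG2 reporter units report endogenous transcription-factor activity; after 24 hours of treatment, labelled reporter cDNA fragments are quantified by capillary electrophoresis and fitted bidirectionally against DMSO.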

[19] = target: Retinoic acid receptor alpha (Homo sapiens) (UniProt P10276); test: ATG_DR5_RAR_CIS: Attagene CIS-FACTORIAL HepG2 Assay for human Retinoic Acid Receptor Alpha (RARE), DR5 submotif (AID 2282934); settings: HepG2 Attagene cis-factorial RARE DR5 reporter, mRNA; actives raise or lower the signal;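 on AC50: reporter responds to endogenous RAR alpha beta and gamma in HepG2 not RARA alone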
Method in brief: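 Transient MRTU transfection of HepG2; 24 h compound treatment; TriZol RNA, oligo(dT) RT, PCR, FAM labelling, capillary electrophoresis. Bidirectional fit vs DMSO. Endogenous TF activity at DR5 RARE.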

[20] = ATG_ERE_CIS: Attagene CIS-FACTORIAL HepG2 Assay for Estrogen Response Element (ERE) (AID 2282940); settings: HepG2 ERE cis-reporter, Attagene RNA transcript; actives raise or lower the signal
Method in brief: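 Measuring endogenous transcription factor output, the assay doses transfected HepG2 cells for 24 hours and quantifies reporter transcripts by fluorescent RT-PCR and capillary electrophoresis, with DMSO as baseline.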

Measured: AC50

Aryl hydrocarbon receptor (Homo sapiens), sequence (P35869 whole entry, looked up): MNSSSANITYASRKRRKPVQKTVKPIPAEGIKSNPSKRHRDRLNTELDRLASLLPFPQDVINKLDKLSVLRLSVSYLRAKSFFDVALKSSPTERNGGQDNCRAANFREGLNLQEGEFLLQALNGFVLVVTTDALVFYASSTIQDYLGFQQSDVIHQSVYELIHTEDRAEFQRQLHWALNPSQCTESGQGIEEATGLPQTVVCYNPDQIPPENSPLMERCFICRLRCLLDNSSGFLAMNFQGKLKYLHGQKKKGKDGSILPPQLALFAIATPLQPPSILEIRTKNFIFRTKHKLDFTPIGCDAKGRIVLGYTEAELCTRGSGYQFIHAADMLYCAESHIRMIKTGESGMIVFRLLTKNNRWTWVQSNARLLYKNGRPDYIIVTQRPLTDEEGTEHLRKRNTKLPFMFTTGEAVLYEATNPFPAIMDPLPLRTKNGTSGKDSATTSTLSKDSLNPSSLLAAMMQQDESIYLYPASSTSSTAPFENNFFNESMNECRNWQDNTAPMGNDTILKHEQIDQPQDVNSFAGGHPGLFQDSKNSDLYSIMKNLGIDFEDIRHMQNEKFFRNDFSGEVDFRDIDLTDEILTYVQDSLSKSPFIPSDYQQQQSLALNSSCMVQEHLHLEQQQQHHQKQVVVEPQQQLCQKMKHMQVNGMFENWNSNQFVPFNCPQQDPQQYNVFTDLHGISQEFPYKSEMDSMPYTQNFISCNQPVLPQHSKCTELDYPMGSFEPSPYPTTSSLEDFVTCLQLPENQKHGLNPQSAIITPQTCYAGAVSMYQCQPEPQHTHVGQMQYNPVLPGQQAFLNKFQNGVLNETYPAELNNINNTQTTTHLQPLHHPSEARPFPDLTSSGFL
Hepatocyte nuclear factor 3-beta (Homo sapiens), sequence (Q9Y261 whole entry, looked up): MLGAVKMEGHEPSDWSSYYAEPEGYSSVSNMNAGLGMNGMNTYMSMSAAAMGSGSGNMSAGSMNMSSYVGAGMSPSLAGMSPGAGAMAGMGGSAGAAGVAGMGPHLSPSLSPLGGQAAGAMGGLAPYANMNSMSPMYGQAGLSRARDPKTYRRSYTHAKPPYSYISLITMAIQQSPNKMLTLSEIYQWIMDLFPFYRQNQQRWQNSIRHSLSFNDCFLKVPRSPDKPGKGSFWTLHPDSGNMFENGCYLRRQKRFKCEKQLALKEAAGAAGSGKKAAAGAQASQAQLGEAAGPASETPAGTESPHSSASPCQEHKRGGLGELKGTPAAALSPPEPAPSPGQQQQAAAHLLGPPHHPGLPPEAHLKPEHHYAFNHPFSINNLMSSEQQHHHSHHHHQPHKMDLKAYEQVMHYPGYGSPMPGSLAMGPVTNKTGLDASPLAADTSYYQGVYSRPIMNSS
CCAAT/enhancer-binding protein beta (Homo sapiens), sequence (P17676 whole entry, looked up): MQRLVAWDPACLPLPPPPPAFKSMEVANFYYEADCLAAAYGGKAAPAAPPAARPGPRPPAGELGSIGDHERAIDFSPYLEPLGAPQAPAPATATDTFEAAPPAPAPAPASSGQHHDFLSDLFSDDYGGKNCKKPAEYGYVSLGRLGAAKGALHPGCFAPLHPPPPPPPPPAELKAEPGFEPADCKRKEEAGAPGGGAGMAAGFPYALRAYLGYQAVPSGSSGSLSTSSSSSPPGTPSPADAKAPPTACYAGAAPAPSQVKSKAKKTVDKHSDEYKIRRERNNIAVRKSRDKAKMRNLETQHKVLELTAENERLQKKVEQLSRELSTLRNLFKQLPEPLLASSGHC
Retinoic acid receptor alpha (Homo sapiens), sequence (P10276 whole entry, looked up): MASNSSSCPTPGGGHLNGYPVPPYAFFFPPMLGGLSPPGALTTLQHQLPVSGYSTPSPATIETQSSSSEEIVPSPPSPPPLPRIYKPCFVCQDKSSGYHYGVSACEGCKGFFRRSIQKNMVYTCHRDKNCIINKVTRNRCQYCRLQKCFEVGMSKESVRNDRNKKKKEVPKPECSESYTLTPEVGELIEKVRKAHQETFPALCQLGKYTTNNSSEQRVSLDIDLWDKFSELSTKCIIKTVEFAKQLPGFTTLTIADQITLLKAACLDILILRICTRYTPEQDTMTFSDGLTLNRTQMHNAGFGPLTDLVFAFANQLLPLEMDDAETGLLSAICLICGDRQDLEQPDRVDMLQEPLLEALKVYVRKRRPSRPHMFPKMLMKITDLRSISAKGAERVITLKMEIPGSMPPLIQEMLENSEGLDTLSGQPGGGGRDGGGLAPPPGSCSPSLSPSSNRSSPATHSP
Transcription factor E2F1 (Homo sapiens), sequence (Q01094 whole entry, looked up): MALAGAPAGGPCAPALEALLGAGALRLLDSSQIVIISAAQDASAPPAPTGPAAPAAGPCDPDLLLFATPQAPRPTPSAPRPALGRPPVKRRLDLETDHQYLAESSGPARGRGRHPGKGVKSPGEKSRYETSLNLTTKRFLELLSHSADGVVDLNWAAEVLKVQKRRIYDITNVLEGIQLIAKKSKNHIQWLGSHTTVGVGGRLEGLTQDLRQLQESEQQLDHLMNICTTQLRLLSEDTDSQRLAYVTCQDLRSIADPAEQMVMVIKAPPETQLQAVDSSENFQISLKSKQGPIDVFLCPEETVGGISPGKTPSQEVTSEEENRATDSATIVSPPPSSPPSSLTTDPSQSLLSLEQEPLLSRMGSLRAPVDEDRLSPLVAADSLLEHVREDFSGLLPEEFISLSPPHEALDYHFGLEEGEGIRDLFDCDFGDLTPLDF

Nc1ccc(-c2ccc(N)c(Cl)c2)cc1Cl
active: [3] 2.15 µM | [5] 6.23 µM
not listed: [18] | [19] | [20]
inactive: all other assays above

CC1CN1P(=O)(N1CC1C)N1CC1C (stereo not given)
not listed: [17] | [19] | [20]
inactive: all other assays above

N#CN=C(N)N
not listed: [11] | [18]
inactive: all other assays above

CC(C)(OO)c1ccccc1
active: [19] 48.2 µM | [10] 55.2 µM
not listed: [11]
inactive: all other assays above

Cc1cc(=O)[nH]o1
not listed: [17] | [19]
inactive: all other assays above

CCOP(=S)(OCC)SCSP(=S)(OCC)OCC
active: [20] 6.47 µM
not listed: [11] | [17]
inactive: all other assays above

O=C1C(Cl)=C(Cl)C(=O)c2ccccc21
active: [5] 1.86 µM | [20] 5.75 µM
not listed: [11]
inactive: all other assays above

Clc1ccc(C2(Cn3cncn3)CC(Br)CO2)c(Cl)c1 (stereo not given)
active: [3] 99.5 µM | [4] 68.1 µM | [5] 27.6 µM | [6] 35.5 µM | [8] 99.5 µM
not listed: [19] | [20]
inactive: all other assays above

C=CC(=O)OCCCCCC(C)C
not listed: [11] | [20]
inactive: all other assays above

CC(C)(c1ccc(OCC2CO2)cc1)c1ccc(OCC2CO2)cc1 (stereo not given)
active: [1] 36 µM | [2] 51.6 µM | [3] 49.2 µM | [4] 25.9 µM | [6] 53.9 µM | [10] 52.4 µM | [12] 33.4 µM
not listed: [17] | [18] | [20]
inactive: all other assays above

Cc1ccccc1N
not listed: [19] | [20]
inactive: all other assays above

OCc1ccco1
not listed: [19]
inactive: all other assays above

CNC
not listed: [17] | [18] | [19]
inactive: all other assays above

COC(=O)Cc1ccccc1
not listed: [11]
inactive: all other assays above

ClCCBr
not listed: [18] | [19]
inactive: all other assays above
